For seven compounds, growth results are on record in PubChem BioAssay (NCI).

The panel holds about 83,000 compounds, 20% with a hit somewhere; the sample as a whole holds those more often.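 Cell lines were cultured in 96-well plates, exposed to a single compound concentration, and assessed for percent growth 48 hours later.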 A number with no mark means an inactive call. The source made the active and inactive calls. How the source made its calls: active means growth percent below 10; inactive means the rest.

Holding throughout (test): NCI-60 one-dose screen, 48 h (100 = growth as untreated, 0 = no growth, -100 = all killed)
Conditions in all cases: 10 µM unless noted

In experiment [1] the test system is NCI-H23 lung.
Experiment [2] relates to NCI-H226 lung.
The test system of experiment [3] is NCI-H322M lung.
Experiment [4] relates to HOP-62 NSCLC.
Experiment [5] concerns NCI-H460 lung.
The subject of experiment [6] is 786-0 renal.
Experiment [7] has as its system MDA-MB-231 breast.
For experiment [8], the system named is SF-268 CNS.
Experiment [9] has as its system SF-539 CNS.
Experiment [10] relates to M14 melanoma.
In experiment [11] the test system is U251 CNS.
The test system of experiment [12] is PC-3 prostate.
Experiment [13] concerns UACC-62 melanoma.
The subject of experiment [14] is SK-MEL-28 melanoma.
The subject of experiment [15] is UO-31 renal.
In experiment [16] the test system is OVCAR-3 ovarian.
Experiment [17] concerns SW-620 colon.
In experiment [18] the test system is MCF7 breast.
Experiment [19] concerns HCT-116 colon.
In experiment [20] the test system is KM12 colon.

`c1ccc(CCN2CCCCC2Cc2ccccc2)cc1` (stereo not given): the growth in experiment [1] is 86.2%; in experiment [2], 102%; in experiment [3], 78.5%; in experiment [4] it was 97.2%; in [5] it was 116%; in experiment [6], 102%. The growth in [7] is 96.4%; in experiment [8], 99.4%; in experiment [9], 101%; in experiment [10] it was 94.7%; in experiment [11], 98.5%; in [12], 103%. The growth in experiment [13] is 92.4%; in experiment [14] it was 97.5%; in [15] it was 74.7%; in experiment [16] it was 103%; in experiment [17], 107%; in experiment [18], 96.1%. The growth is 78.1% in experiment [19] and 103% in experiment [20].
For the compound `COC(=O)C(=[N+]=[N-])C(=O)OC`, the growth is 98.1% in experiment [1]; 99.2% in experiment [2]; 103% in [3]; 103% in experiment [4]; 106% in [5]; 98.3% in experiment [6]. Moreover, the growth is 113% in [7]; 106% in experiment [8]; 103% in experiment [9]; 103% in experiment [10]; 104% in experiment [11]; 92.3% in experiment [12]. Also, the growth in [13] is 95.3%; in [14], 105%; in experiment [15] it was 88.3%; in experiment [16], 118%; in experiment [17], 100%; in [18], 88.3%. In addition, the growth in [19] is 94.2%; in [20], 110%.
In the case of `COP(=S)(OC)Oc1ccc(SC)c(C)c1`, the growth is 97.7% in [1]; 85.6% in experiment [2]; 108% in [3]; 95.4% in experiment [4]; 110% in experiment [5]; 104% in experiment [6]. Further, the growth in [7] was 113%; in [8], 110%; in [9] it was 94.4%; in [10], 101%; in experiment [11], 100%; in [12], 85.9%. In addition, the growth is 95.5% in [13]; 115% in experiment [14]; 80.2% in [15]; 104% in experiment [16]; 106% in experiment [17]; 113% in experiment [18]. Besides, the growth in [19] is 103%; in experiment [20], 105%.
For the compound `Nc1cccc2c1Oc1ccccc1O2`, the growth was 105% in experiment [1]; 86.2% in experiment [2]; 102% in [3]; 102% in experiment [4]; 190% in experiment [5]; 99.2% in experiment [6]. In addition, the growth was 93.1% in experiment [7]; 176% in experiment [8]; 112% in [9]; 108% in experiment [10]; 99.6% in experiment [11]; 84.9% in experiment [12]. In addition, the growth in experiment [13] is 88.1%; in experiment [14], 124%; in experiment [15], 201%; in experiment [16], 103%; in experiment [17], 107%; in experiment [18] it was 137%. The values for the growth in experiment [19] and in experiment [20] were 93.3% and 114%, respectively.
In the case of `O=C(c1cccs1)C1NO[N+]([O-])=C1c1cccs1` (stereo not given), the growth in experiment [1] is 4.55% (active); in experiment [2], -0.733% (active); in experiment [3] it was 110%; in [4] it was 89.6%; in experiment [5] it was 82.3%; in experiment [6] it was 0.474% (active). Moreover, the growth was 86.2% in [7]; 109% in experiment [8]; 36.3% in experiment [9]; -40.2% (active) in experiment [10]; 64% in experiment [11]; 57.1% in [12]. The growth in experiment [13] is 88.7%; in experiment [14] it was 65.8%; in experiment [15], -83.3% (active); in experiment [16] it was -10.4% (active); in experiment [17] it was -91.9% (active); in [18], 81.8%. The results for the growth in experiment [19] and in experiment [20] were 25.6% and 74.8%, respectively.
`O=C1NC2(CCNCC2)Nc2ccccc21`: the growth was 100% in experiment [1]; 97.7% in [2]; 109% in experiment [3]; 96.6% in experiment [4]; 110% in experiment [5]; 107% in [6]. The growth in [7] is 120%; in [8] it was 106%; in experiment [9], 114%; in [10], 100%; in experiment [11] it was 91.2%; in experiment [12], 88.5%. For the same compound, the growth in experiment [13] is 96.1%; in [14], 116%; in experiment [15] it was 89.4%; in experiment [16], 108%; in experiment [17] it was 102%; in experiment [18], 107%. Further, the growth was 100% in experiment [19] and 105% in experiment [20].
Take `CCN(CC)CCOc1c(C(C)C)cccc1C(C)C`: the growth in experiment [1] is 104%; in experiment [2] it was 111%; in experiment [3] it was 88.3%; in experiment [4], 96.7%; in experiment [5] it was 112%; in experiment [6], 99.6%. For the same compound, the growth in experiment [7] is 109%; in experiment [8], 107%; in [9], 116%; in experiment [10] it was 99.2%; in experiment [11], 98.6%; in experiment [12] it was 101%. Further, the growth was 99.5% in [13]; 92.1% in experiment [14]; 94.4% in experiment [15]; 107% in experiment [16]; 106% in [17]; 94.2% in experiment [18]. Further, the growth is 95.2% in experiment [19] and 99.3% in [20].
